The full data set covers some 7,900 targets. This sample favours those with a hit. About 0.6% of all pairs of compound and target were hits.
Key:
Test in all cases: log2 fold change, soluble protein after heating vs DMSO (PISA); higher = thermal stabilisation; K562 cells, 10 uM, 30 min; active = over 0.2 and 3.5 SD of the protein, either way, in both replicates (recomputed)
erlotinib = compound: C#Cc1cccc(Nc2ncnc3cc(OCCOC)c(OCCOC)cc23)c1 [erlotinib]
Summary of the method: (§1)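 Soluble protein was quantified by TMTpro 16plex LC-MS/MS after channel sums were equalised. It was obtained as the supernatant after 21,000xg for 90 min from pooled aliquots of K562 cells (2×10^6 cells/mL, 10 μM compound, 30 min) heated for 3 min across 48°C-58°C and extracted in PBS with 0.5% NP-40 at 4°C. Thermal stability values are relative to control samples and come from duplicates. They are given as log2 fold changes.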

[1] = compound: C/C(=N\NC(=O)C1=CC(=CC=C1)S(=O)(=O)N2CCOCC2)/C3=C(C=CC(=C3)Cl)O
Summary of the method: as §1

[2] = compound: C1=CC(=C(C=C1Cl)C2=NC3=NC=CN=C3C(=N2)NC4=CC=NC=C4)F
Summary of the method: as §1

[3] = compound: C1=CC(=CC=C1C2=NC3=C(N2)C=C(C=C3)C(=O)N)OC4=CC=C(C=C4)Cl
Summary of the method: as §1

[4] = compound: C1=CC2=C(C=CC(=C2)/C=C\3/C(=O)NC(=NCC4=CC=CS4)S3)N=C1
Summary of the method: as §1

[5] = compound: C1=CC2=NC=CN=C2C=C1/C=C/3\C(=O)NC(=O)S3
Summary of the method: as §1

[6] = compound: C1=CC=C(C=C1)C2=NC(=C(N2)C3=CC=NC=C3)C4=CC(=C(C=C4)Cl)O
Summary of the method: as §1

[7] = compound: C1=CC=C2C(=C1)C3=NNC4=CC=CC(=C43)C2=O
Summary of the method: as §1

[8] = compound: C1CCN(C1)C(=O)NC2=CC=CC(=C2)NC3=NC=C(C(=N3)NCCC4=CN=CN4)Br
Summary of the method: as §1

[9] = compound: C1CN(CCC1(CC2=CC=C(C=C2)Cl)N)C3=NC=NC4=C3C=CN4
Summary of the method: as §1

IRAK-1-4 Inhibitor I = compound: C1COCCN1CCN2C3=CC=CC=C3N=C2NC(=O)C4=CC(=CC=C4)[N+](=O)[O-] [IRAK-1-4 Inhibitor I]
Summary of the method: as §1

ibrutinib = compound: C=CC(=O)N1CCC[C@@H](n2nc(-c3ccc(Oc4ccccc4)cc3)c3c(N)ncnc32)C1 [ibrutinib]
Summary of the method: as §1

[10] = compound: CC(=O)c1cnc2ccc(-c3cc(Cl)c(O)c(Cl)c3)nc2c1N[C@H]1CC[C@H](CN(C)C)CC1
Summary of the method: as §1

ralimetinib = compound: CC(C)(C)Cn1c(N)nc2ccc(-c3[nH]c(C(C)(C)C)nc3-c3ccc(F)cc3)nc21 [ralimetinib]
Summary of the method: as §1

[11] = compound: CC(C)(O)CC(=O)NCCn1ccc2ncnc(Nc3ccc(Oc4cccc(C(F)(F)F)c4)c(Cl)c3)c21
Summary of the method: as §1

[12] = compound: CC(C)C1=C2N=C(C=C(N2N=C1)NCC3=CC=CC=C3)NCCCCCCN
Summary of the method: as §1

[13] = compound: CC(C)C[C@@H](C=O)NC(=O)[C@H](CC(C)C)NC(=O)[C@H](CC(C)C)NC(=O)OCc1ccccc1
Summary of the method: as §1

pinometostat = compound: CC(C)N(C[C@H]1O[C@@H](n2cnc3c(N)ncnc32)[C@H](O)[C@@H]1O)[C@H]1C[C@@H](CCc2nc3cc(C(C)(C)C)ccc3[nH]2)C1 [pinometostat]
Summary of the method: as §1

[14] = compound: CC1=C(C(CC(=O)N1)C2=CC=C(C=C2)C(F)(F)F)C(=O)NC3=C(C=C4C(=C3)C=NN4)F
Summary of the method: as §1

[15] = compound: CC1=C(C2=C(C=C1)C(=O)C3=CC=CC=C3N2CCCN)C
Summary of the method: as §1

Measured: log2 fold change

SSR4 (UniProt P51571)
UniProt P51571, sequence (P51571 whole entry, looked up): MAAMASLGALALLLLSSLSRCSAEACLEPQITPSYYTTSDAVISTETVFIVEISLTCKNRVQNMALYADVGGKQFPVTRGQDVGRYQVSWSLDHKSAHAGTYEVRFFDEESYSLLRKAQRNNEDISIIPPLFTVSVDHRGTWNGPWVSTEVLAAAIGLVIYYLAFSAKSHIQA
inactive: erlotinib -0.016 | [1] 0.055 | [2] 0.041 | [3] 0.051 | [4] 0.059 | [5] 0.007 | [6] -0.031 | [7] -0.002 | [8] 0 | [9] -0.025 | IRAK-1-4 Inhibitor I 0.003 | ibrutinib 0.032 | [10] -0.033 | ralimetinib 0.049 | [11] -0.034 | [12] -0.03 | [13] 0.032 | pinometostat -0.028 | [14] -0.015 | [15] 0.09

STEAP3 isoform 2 (UniProt Q658P3)
UniProt Q658P3, sequence (Q658P3 whole entry, looked up): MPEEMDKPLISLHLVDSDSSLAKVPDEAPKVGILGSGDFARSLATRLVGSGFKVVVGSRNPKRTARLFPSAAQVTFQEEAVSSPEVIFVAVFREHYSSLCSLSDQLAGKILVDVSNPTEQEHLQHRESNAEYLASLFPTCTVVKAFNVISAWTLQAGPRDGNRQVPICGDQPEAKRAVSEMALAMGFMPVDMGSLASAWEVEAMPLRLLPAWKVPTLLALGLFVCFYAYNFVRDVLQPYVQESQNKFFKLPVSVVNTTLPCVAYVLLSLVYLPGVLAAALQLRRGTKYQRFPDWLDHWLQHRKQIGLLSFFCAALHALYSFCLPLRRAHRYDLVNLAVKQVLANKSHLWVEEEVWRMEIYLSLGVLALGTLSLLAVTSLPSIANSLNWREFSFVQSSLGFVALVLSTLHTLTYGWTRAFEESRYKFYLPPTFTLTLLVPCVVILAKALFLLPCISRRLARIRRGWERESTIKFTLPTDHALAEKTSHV
inactive: erlotinib 0.053 | [1] 0.038 | [2] 0.017 | [3] -0.019 | [4] 0.053 | [5] 0.02 | [6] -0.008 | [7] 0.004 | [8] -0.036 | [9] 0.032 | IRAK-1-4 Inhibitor I -0.002 | ibrutinib -0.005 | [10] -0.067 | ralimetinib 0.013 | [11] -0.087 | [12] -0.011 | [13] 0.032 | pinometostat 0.043 | [14] 0.019 | [15] 0.044

SRSF3 (UniProt P84103)
UniProt P84103, sequence (P84103 whole entry, looked up): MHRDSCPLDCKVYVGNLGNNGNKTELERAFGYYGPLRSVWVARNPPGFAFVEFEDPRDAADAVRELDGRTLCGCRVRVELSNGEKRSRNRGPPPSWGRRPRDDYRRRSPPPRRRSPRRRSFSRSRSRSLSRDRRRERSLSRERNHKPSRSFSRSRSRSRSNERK
inactive: erlotinib -0.074 | [1] -0.03 | [2] -0.35 | [3] 0.053 | [4] -0.074 | [5] -0.009 | [6] -0.003 | [7] 0.006 | [8] 0.097 | [9] -0.107 | IRAK-1-4 Inhibitor I -0.207 | ibrutinib 0.11 | [10] -0.035 | ralimetinib 0.112 | [11] 0.19 | [12] 0.083 | [13] 0.152 | pinometostat 0.064 | [14] 0.125 | [15] -0.134

TBC1D23 (UniProt Q9NUY8)
inactive: erlotinib 0.043 | [1] 0.012 | [2] 0.047 | [3] 0.067 | [4] 0.071 | [5] 0.021 | [6] -0.032 | [7] -0.054 | [8] -0.036 | [9] -0.025 | IRAK-1-4 Inhibitor I 0.062 | ibrutinib -0.02 | [10] -0.067 | ralimetinib 0.002 | [11] -0.098 | [13] 0.071 | pinometostat -0.046 | [14] 0.055 | [15] 0.01
active: [12] -0.45

TCOF1 isoform 4 (UniProt Q13428)
UniProt Q13428, sequence (Q13428 whole entry, looked up): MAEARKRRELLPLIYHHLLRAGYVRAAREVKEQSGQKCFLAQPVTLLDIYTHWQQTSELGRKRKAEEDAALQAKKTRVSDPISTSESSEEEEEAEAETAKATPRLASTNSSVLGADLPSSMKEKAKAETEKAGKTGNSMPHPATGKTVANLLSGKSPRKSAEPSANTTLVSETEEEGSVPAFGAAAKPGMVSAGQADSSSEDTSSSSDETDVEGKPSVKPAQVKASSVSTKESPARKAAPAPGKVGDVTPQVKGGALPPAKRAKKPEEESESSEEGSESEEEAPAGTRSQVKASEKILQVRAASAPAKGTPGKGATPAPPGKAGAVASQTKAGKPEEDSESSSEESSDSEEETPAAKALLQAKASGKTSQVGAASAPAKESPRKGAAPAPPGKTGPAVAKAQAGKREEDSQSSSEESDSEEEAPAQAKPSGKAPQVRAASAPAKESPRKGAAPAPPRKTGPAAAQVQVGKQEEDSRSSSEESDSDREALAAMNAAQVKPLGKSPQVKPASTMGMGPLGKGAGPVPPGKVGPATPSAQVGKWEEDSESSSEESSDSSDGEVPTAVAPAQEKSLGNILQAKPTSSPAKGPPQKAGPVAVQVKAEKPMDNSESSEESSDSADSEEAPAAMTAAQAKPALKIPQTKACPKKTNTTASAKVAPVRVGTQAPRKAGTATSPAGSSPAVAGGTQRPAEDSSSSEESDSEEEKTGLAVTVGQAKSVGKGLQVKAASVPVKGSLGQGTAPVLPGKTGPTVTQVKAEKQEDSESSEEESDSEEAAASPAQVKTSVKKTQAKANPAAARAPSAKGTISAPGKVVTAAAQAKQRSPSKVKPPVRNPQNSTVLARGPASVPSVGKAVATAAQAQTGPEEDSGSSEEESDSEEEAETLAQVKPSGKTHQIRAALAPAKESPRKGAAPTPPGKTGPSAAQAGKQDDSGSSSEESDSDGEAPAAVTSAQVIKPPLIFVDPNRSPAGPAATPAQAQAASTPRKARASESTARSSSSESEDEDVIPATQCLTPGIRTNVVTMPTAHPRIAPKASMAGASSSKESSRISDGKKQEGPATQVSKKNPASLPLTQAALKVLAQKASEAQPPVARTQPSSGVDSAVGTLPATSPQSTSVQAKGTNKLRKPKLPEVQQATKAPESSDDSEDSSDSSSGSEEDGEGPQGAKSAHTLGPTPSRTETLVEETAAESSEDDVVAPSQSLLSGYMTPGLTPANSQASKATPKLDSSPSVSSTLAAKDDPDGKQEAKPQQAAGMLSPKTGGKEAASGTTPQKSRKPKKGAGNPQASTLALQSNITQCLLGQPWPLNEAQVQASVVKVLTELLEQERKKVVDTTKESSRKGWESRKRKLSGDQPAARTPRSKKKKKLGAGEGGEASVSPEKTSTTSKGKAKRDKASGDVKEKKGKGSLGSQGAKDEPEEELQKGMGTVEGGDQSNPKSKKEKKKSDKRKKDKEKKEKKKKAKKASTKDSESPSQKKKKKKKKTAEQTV
inactive: erlotinib 0.035 | [1] -0.005 | [2] -0.005 | [3] -0.008 | [4] -0.002 | [5] 0.014 | [6] -0.024 | [7] -0.001 | [8] -0.043 | [9] -0.107 | IRAK-1-4 Inhibitor I -0.009 | ibrutinib -0.034 | [10] -0.13 | ralimetinib 0.028 | [11] 0.023 | [12] -0.042 | [13] -0.083 | pinometostat 0.024 | [14] 0.015
active: [15] -0.664

STARD7 (UniProt Q9NQZ5)
UniProt Q9NQZ5, sequence (Q9NQZ5 whole entry, looked up): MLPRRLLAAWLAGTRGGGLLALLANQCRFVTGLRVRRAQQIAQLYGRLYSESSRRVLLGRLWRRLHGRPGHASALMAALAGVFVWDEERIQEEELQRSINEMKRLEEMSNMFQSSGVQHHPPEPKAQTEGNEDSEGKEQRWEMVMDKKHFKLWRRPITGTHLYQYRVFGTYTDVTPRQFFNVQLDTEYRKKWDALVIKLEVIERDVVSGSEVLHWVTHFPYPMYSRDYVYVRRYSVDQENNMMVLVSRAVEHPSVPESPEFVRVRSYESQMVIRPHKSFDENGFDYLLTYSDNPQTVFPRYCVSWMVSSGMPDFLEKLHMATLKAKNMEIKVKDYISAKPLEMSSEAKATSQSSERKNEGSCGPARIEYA
inactive: erlotinib -0.021 | [1] 0.084 | [2] 0.024 | [3] 0.086 | [4] 0.031 | [5] 0.009 | [6] 0.017 | [7] 0.067 | [8] 0.006 | [9] -0.029 | IRAK-1-4 Inhibitor I -0.012 | ibrutinib 0.055 | [10] -0.026 | ralimetinib -0.01 | [11] -0.051 | [12] -0.057 | [13] 0.028 | pinometostat -0.009 | [14] -0.019 | [15] -0.003

TBC1D10B (UniProt Q4KMP7)
UniProt Q4KMP7, sequence (Q4KMP7 whole entry, looked up): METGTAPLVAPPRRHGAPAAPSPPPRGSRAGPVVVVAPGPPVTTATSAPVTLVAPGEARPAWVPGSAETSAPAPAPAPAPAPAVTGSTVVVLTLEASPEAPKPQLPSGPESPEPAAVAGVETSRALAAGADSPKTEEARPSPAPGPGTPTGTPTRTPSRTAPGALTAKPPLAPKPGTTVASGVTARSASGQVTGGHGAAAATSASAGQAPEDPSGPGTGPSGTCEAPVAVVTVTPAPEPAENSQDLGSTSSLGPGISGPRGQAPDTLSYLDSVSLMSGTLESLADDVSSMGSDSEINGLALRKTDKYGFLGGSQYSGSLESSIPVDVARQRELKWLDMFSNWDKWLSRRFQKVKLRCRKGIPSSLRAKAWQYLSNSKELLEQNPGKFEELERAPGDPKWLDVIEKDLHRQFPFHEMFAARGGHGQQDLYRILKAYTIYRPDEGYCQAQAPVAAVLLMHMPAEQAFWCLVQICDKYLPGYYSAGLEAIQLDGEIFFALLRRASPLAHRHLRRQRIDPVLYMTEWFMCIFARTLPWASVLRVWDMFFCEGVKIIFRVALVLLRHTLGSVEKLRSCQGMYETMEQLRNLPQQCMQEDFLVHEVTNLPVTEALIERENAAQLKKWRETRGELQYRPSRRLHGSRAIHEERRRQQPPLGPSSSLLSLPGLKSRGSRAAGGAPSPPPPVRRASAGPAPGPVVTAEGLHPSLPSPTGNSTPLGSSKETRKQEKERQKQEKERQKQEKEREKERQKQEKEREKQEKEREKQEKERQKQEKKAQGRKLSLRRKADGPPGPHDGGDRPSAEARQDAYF
inactive: erlotinib -0.013 | [1] 0.063 | [2] -0.018 | [3] 0.039 | [4] -0.008 | [5] 0.036 | [6] -0.033 | [7] -0.109 | [8] -0.024 | [9] -0.033 | IRAK-1-4 Inhibitor I -0.001 | ibrutinib 0.025 | ralimetinib 0.009 | [11] -0.006 | [12] -0.027 | [13] 0.021 | pinometostat 0.063 | [14] -0.015 | [15] 0.057
active: [10] -0.342

TFAM (UniProt Q00059)
UniProt Q00059, sequence (Q00059 whole entry, looked up): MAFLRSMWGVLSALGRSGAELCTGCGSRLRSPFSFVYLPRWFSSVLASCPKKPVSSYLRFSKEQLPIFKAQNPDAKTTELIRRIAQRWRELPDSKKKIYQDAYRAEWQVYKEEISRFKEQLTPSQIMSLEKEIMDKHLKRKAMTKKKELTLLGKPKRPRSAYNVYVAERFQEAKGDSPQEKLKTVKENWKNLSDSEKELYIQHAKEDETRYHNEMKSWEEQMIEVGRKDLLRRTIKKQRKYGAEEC
inactive: erlotinib -0.085 | [1] -0.071 | [2] -0.127 | [3] 0.031 | [4] -0.009 | [5] -0.022 | [6] -0.068 | [7] -0.05 | [8] 0.06 | [9] -0.078 | IRAK-1-4 Inhibitor I -0.047 | ibrutinib 0.03 | [10] 0.07 | ralimetinib 0.044 | [11] 0.043 | [12] 0.007 | [13] 0.056 | pinometostat 0.05 | [14] 0.002
active: [15] -0.414

THADA (UniProt Q6YHU6)
inactive: erlotinib 0.039 | [1] 0.068 | [2] 0.03 | [3] 0.035 | [4] 0.071 | [5] 0.007 | [6] 0.029 | [7] -0.002 | [8] -0.011 | [9] -0.006 | IRAK-1-4 Inhibitor I 0.007 | ibrutinib -0.026 | [10] -0.062 | ralimetinib 0.053 | [11] -0.166 | [12] -0.225 | [13] -0.071 | pinometostat 0.016 | [14] -0.05 | [15] -0.047

SULT1A1 (UniProt P50225)
UniProt P50225, sequence (P50225 whole entry, looked up): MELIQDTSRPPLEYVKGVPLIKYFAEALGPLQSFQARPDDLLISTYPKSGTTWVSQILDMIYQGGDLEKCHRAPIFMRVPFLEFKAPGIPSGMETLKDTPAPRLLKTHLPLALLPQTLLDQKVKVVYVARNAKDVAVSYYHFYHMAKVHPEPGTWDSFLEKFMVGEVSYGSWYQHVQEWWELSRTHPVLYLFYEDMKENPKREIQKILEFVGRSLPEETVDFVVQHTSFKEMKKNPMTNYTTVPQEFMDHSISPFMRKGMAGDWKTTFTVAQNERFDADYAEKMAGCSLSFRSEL
active: [4] 0.375 | [7] 0.396
inactive: erlotinib -0.003 | [1] 0.009 | [2] 0.109 | [3] 0.381 | [5] 0.031 | [6] 0.008 | [8] -0.111 | [9] 0.012 | IRAK-1-4 Inhibitor I -0.077 | ibrutinib 0.044 | [10] -0.099 | ralimetinib -0.029 | [11] -0.104 | [12] -0.104 | [13] -0.056 | pinometostat 0.001 | [14] 0.014 | [15] 0.048

SNRNP40 (UniProt Q96DI7)
UniProt Q96DI7, sequence (Q96DI7 whole entry, looked up): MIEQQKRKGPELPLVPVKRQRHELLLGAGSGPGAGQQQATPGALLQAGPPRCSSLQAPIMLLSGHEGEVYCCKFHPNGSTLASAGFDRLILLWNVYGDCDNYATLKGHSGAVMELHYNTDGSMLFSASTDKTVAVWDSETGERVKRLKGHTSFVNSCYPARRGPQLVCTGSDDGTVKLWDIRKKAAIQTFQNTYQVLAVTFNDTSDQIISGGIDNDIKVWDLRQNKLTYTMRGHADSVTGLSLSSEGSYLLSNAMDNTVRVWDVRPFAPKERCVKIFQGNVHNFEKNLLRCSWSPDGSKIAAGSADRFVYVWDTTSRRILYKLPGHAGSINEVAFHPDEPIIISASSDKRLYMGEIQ
active: [15] 1.03
inactive: erlotinib -0.048 | [1] -0.012 | [2] -0.111 | [3] 0.037 | [4] -0.007 | [5] 0.049 | [6] -0.024 | [7] -0.005 | [8] 0 | [9] 0.008 | IRAK-1-4 Inhibitor I -0.016 | ibrutinib 0.045 | [10] 0.068 | ralimetinib -0.026 | [11] 0.086 | [12] 0.177 | [13] 0.038 | pinometostat -0.019 | [14] -0.1

SRSF11 (UniProt Q05519)
UniProt Q05519, sequence (Q05519 whole entry, looked up): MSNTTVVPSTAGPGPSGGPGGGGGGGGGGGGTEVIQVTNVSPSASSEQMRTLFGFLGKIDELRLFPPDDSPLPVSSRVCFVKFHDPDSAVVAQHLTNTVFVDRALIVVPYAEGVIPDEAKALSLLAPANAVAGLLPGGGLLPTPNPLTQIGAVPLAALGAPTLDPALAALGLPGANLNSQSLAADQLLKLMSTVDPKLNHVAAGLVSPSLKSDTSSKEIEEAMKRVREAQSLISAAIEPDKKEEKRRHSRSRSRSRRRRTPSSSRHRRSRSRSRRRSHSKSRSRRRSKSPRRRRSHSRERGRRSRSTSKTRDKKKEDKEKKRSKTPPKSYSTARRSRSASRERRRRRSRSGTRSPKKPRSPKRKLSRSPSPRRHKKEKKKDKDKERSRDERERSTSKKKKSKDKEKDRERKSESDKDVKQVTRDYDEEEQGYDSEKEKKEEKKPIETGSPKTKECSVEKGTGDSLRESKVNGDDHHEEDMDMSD
inactive: erlotinib 0.05 | [1] 0.191 | [2] 0.06 | [3] 0.054 | [4] -0.049 | [5] -0.003 | [6] -0.026 | [7] -0.003 | [8] -0.129 | [9] -0.196 | IRAK-1-4 Inhibitor I -0.116 | ibrutinib -0.014 | ralimetinib 0.01 | [11] -0.049 | [12] -0.255 | [13] -0.005 | pinometostat -0.016 | [14] -0.011 | [15] 0.026
active: [10] -0.416
